In PubChem BioAssay (NCI):
The panel holds about 83,000 compounds, 20% with a hit somewhere; the sample as a whole holds those more often.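 Percent growth is the endpoint: 0 to 100 indicates growth inhibition (40 means 60% inhibition), 0 means no net growth, and negative values indicate cell death.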 Values without a mark were called inactive. Calls of active or inactive are those of the source. Rule for the calls: active = growth percent below 10; inactive = the rest.

Experiments:
Test in all cases: NCI-60 one-dose screen, 48 h (100 = growth as untreated, 0 = no growth, -100 = all killed)
Conditions in all cases: 10 µM unless noted
NCI-H23 lung = test system: NCI-H23 lung
NCI-H226 lung = test system: NCI-H226 lung
NCI-H322M lung = test system: NCI-H322M lung
HOP-62 NSCLC = test system: HOP-62 NSCLC
NCI-H460 lung = test system: NCI-H460 lung
HOP-92 NSCLC = test system: HOP-92 NSCLC
NCI-H522 lung = test system: NCI-H522 lung
A549/ATCC NSCLC = test system: A549/ATCC NSCLC
786-0 renal = test system: 786-0 renal
COLO 205 colon = test system: COLO 205 colon
DU-145 prostate = test system: DU-145 prostate
K-562 leukemia = test system: K-562 leukemia
MALME-3M melanoma = test system: MALME-3M melanoma
MDA-MB-231 breast = test system: MDA-MB-231 breast
RXF 393 renal = test system: RXF 393 renal
SF-268 CNS = test system: SF-268 CNS
SF-295 CNS = test system: SF-295 CNS
SF-539 CNS = test system: SF-539 CNS
UACC-257 melanoma = test system: UACC-257 melanoma
M14 melanoma = test system: M14 melanoma

SMILES | growth (NCI-H23 lung) [%] | growth (NCI-H226 lung) [%] | growth (NCI-H322M lung) | growth (HOP-62 NSCLC) [%] | growth (NCI-H460 lung) | growth (HOP-92 NSCLC) | growth (NCI-H522 lung) [%] | growth (A549/ATCC NSCLC) | growth (786-0 renal) | growth (COLO 205 colon) | growth (DU-145 prostate) [%] | growth (K-562 leukemia) | growth (MALME-3M melanoma) | growth (MDA-MB-231 breast) | growth (RXF 393 renal) | growth (SF-268 CNS) [%] | growth (SF-295 CNS) [%] | growth (SF-539 CNS) [%] | growth (UACC-257 melanoma) [%] | growth (M14 melanoma)
O=C(/C=C/c1ccc2ccccc2c1)Nc1ncc(Cc2ccccc2)s1 | 80.3 | 46 | 46.3% | 56.7 | 30.8% | 78.2% | 72.8 | 21.6% | 34.2% | 55.8% | 70.4 | 70.6% | 51% | 28.5% | 93.3% | 73.8 | 36.8 | 78.2 | 94.8 | 59.8%
Cc1cc2nc3c4cc(Cl)ccc4n(CCN(C)C)c3nc2cc1C | 10.7 | 10.4 | 9.53% (active) | 22.1 | 1.36% (active) | 25.8% | 19.7 | 3.82% (active) | 14.3% | -49.6% (active) | 15.3 | 3.43% (active) | -45.5% (active) | 7.77% (active) | -0.246% (active) | 33.3 | 11.4 | 14.1 | 38.7 | -45.7% (active)
O=[N+]([O-])c1ccc(N/N=C(\C(=N/Nc2ccc([N+](=O)[O-])cc2[N+](=O)[O-])c2ccccc2)c2ccccc2)c([N+](=O)[O-])c1 | 104 | 93.5 | 85.6% | 89.5 | 52.1% | 92.4% | 83.4 | 51.4% | 90.5% | 43.8% | 86.4 | 97.3% | 65.6% | 94.2% | 111% | 82.6 | 94.6 | 89.2 | 95.2 | 100%
N=C(N)c1ccc(S(N)(=O)=O)cc1 | 93.6 | 101 | 96.2% | 87.1 | 113% | 93.6% | 91.8 | 91.9% | 90.8% | 122% | 104 | 106% | 87.6% | 110% | 66.7% | 96.1 | 98.8 | 129 | 93 | 94.7%
COc1cc(/C=N/Nc2ncnc3c2c(C)nn3-c2ccc(F)cc2)ccc1O | 90.6 | 102 | 85.6% | 106 | 88.1% | 60.5% | 72.9 | 97.6% | 88.6% | 104% | 87.6 | 75.8% | 112% | 84.5% | 95.1% | 71 | 106 | 96.2 | 114 | 102%
Cc1ccc(-c2nn(Cc3cn(-c4cc(C)nc5ccccc45)nn3)c3ncnc(N)c23)cc1 | 68.7 | 35 | 40.6% | 60.4 | 68.4% | -0.284% (active) | 55.5 | 44.1% | 48.6% | 54.7% | 47.8 | 53.2% | 52.5% | 33.1% | 27.3% | 35.8 | 66.5 | 74.7 | 42.5 | 52.7%
Cn1cc(-c2csc(-c3cn(CCN)c4ccccc34)n2)c2cccnc21 | 59.3 | 66.4 | 70.9% | 40.1 | 24.8% | 37.6% | 65.8 | 40% | 46.7% | 20.7% | 75.6 | -44.3% (active) | 68.2% | 45.7% | 70.9% | 64.4 | 58.6 | 47.9 | 78.1 | 43.4%
O=C1c2ccccc2NC(c2cn(-c3ccccc3)nc2-c2cccs2)N1Cc1ccccc1 (stereo not given) | 74 | 96.3 | 85.3% | 86.9 | 94.5% | 74.1% | 72.3 | 82.8% | 73.6% | 93.5% | 97.6 | 70.7% | 109% | 77.4% | 94.5% | 78.9 | 80 | 88.5 | 103 | 80%
O=[N+]([O-])c1cc(S(=O)(=O)c2ccc(F)c([N+](=O)[O-])c2)ccc1F | 103 | 109 | 110% | 121 | 99.3% | 88.6% | 89 | 102% | 100% | 83% | 98.1 | 40.4% | 132% | 103% | 82.9% | 108 | 111 | 109 | 75.4 | 81.7%
COc1cc2nc(Cl)nc(Nc3cccc(C(=O)/C=C/c4ccc(Br)cc4)c3)c2cc1OC | 96.6 | 83 | 95.1% | 98 | 104% | 83.6% | 84.3 | 85.1% | 87% | 101% | 97.6 | 35.9% | 105% | 78% | 85.1% | 94.5 | 86.1 | 82.2 | 107 | 89.8%
COc1ccc(/C=C(\C#N)c2cc3ccccc3n2C(C)=O)cc1 | 88.3 | 102 | 94.6% | 93.3 | 92.4% | 99.2% | 70 | 83.5% | 96.9% | 97.3% | 99.7 | 25.1% | 83.8% | 82% | 88.3% | 97.3 | 84 | 93.8 | 99.6 | 70.7%
N#CC1=C(N)Oc2c(c(N)nn2-c2ccccc2)C1c1ccc(Cl)cc1 (stereo not given) | 93.4 | 87.2 | 101% | 89.8 | 103% | 92.7% | 87.6 | 100% | 98.8% | 106% | 99.6 | 106% | 106% | 87.5% | 93.8% | 94.1 | 96.6 | 98.4 | 105 | 103%
CCCNc1nc(N(C)O)nc(N(C)O)n1 | 41.3 | 62.9 | 41.5% | 16.6 | 11.5% | 45.2% | 37 | 41.3% | 7.79% (active) | 9.94% (active) | 24.9 | 50.7% | 83.2% | 39.5% | 39% | 35.2 | 21.5 | 27.1 | 56.2 | 20.7%
CC(=O)N1N=C(c2ccc(C)cc2)CC1c1ccc(Oc2ccc(Br)cc2)cc1 (stereo not given) | 83.1 | 90.1 | 73.9% | 83.6 | 98.4% | 89.4% | 83.2 | 81.5% | 80% | 97.7% | 91.4 | 75.3% | 87.6% | 85.7% | 92.8% | 79.5 | 94.4 | 94.7 | 96 | 88.3%
